Reference: the supplement of paper PMC12645437, “Orthogonal IMiD-Degron Pairs Induce Selective Protein Degradation in Cells” (ACS Chemical Biology, 2025)
In all, about 8,300 sequences were measured (“log2 fold change of degron read counts, EGFP-low vs EGFP+ sorted cells (limma voom), compound-induced degradation”: median about -1.1, highest 2% from about 3.2 on). Only a selection was taken, and the highest values are over-represented in it overall.

T1: CRBN, Q96SW2
T1 chain: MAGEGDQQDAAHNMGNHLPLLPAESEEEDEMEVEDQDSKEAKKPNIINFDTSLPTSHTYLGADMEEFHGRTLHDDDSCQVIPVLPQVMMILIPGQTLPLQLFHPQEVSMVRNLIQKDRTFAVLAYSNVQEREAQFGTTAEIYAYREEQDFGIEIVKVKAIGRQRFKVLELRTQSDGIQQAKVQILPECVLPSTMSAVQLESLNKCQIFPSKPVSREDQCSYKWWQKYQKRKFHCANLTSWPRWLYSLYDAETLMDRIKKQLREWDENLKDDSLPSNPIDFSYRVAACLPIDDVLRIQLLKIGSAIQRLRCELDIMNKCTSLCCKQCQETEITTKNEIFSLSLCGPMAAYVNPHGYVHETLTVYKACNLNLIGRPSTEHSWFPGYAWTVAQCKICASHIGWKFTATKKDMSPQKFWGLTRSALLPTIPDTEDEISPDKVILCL


Target: T1, CRBN, Q96SW2
Test: log2 fold change of degron read counts, EGFP-low vs EGFP+ sorted cells (limma voom), compound-induced degradation; higher = more compound-induced degradation of the degron-EGFP fusion; degrons are variants of IKZF1/3 zinc finger 2; compound dose not given here
Settings: Jurkat, 18 h
[1] = compound: compound 19 (5-tert-butyl-thalidomide)
[2] = compound: compound 22 (5-morpholino-thalidomide)
[3] = compound: compound 33 (diphenyl IMiD analogue)
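Also: pooled lentiviral library of zinc finger degron-EGFP fusions in mCherry-positive Jurkat cells, FACS-sorted after compound exposure, with degron abundance counted by next-generation sequencing.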

Row | Sequence | log2 fold change of degron read counts [1] | log2 fold change of degron read counts [2] | log2 fold change of degron read counts [3] | log2 fold change of degron read counts (compound: thalidomide)
1 | FGCPQCGALFTQKGNLLRHIKL [46F_47G_49P_50Q_52G_53A_54L_55F_67L_, Q9UKT9] | 0.741 | -1.93 | 1.28 | -2.08
2 | FSCDICGAKFTQKGNLLRHIKL [46F_47S_49D_50I_52G_53A_54K_55F_67L_, Q9UKT9] | 1.91 | 1.04 | -1.63 | 0.394
3 | FRCPVCGAVFTQKGNLLRHIKL [46F_47R_49P_50V_52G_53A_54V_55F_67L_, Q9UKT9] | -1.2 | -0.699 | 1.54 | 1.18
4 | FKCSVCGHMFTQKGNLLRHIKL [46F_47K_49S_50V_52G_53H_54M_55F_67L_, Q9UKT9] | -3.17 | -3 | -3.02 | -2.7
5 | LICNQCGFDCTQKGNLLRHIKL [46L_47I_49N_50Q_52G_53F_54D_55C_67L_, Q9UKT9] | -3.41 | -3.2 | -2.9 | -2.97
6 | FYCDICGAMFTQKGNLLRHIKL [46F_47Y_49D_50I_52G_53A_54M_55F_67L_, Q9UKT9] | 2.46 | 1.99 | 0.476 | -1.55
7 | FRCNQCGHNFTQKGNLLRHIKL [46F_47R_49N_50Q_52G_53H_54N_55F_67L_, Q9UKT9] | -2.02 | -3.14 | -2.79 | -2.26
8 | FVCDVCGAPFTQKGNLLRHIKL [46F_47V_49D_50V_52G_53A_54P_55F_67L_, Q9UKT9] | -0.0613 | 2.93 | 1.05 | 2.09
9 | FGCDVCGAPFTQKGNLLRHIKL [46F_47G_49D_50V_52G_53A_54P_55F_67L_, Q9UKT9] | -1.15 | -2.27 | -2.07 | -2.21
10 | FQCNVCGAPFTQKGNLLRHIKL [46F_47Q_49N_50V_52G_53A_54P_55F_67L_, Q9UKT9] | 0.618 | 2.01 | 0.742 | 2.69
11 | FRCPVCGAPFTQKGNLLRHIKL [46F_47R_49P_50V_52G_53A_54P_55F_67L_, Q9UKT9] | 3.29 | 3.62 | 3.27 | 3.51
12 | FRCDVCGAPFTQKGNLLRHIKL [46F_47R_49D_50V_52G_53A_54P_55F_67L_, Q9UKT9] | 2.07 | 3.3 | 3.21 | 2.88
13 | FQCPVCGAPFTQKGNLLRHIKL [46F_47Q_49P_50V_52G_53A_54P_55F_67L_, Q9UKT9] | 3.11 | 3.34 | 2.34 | 3.87
14 | FRCNVCGAPFTQKGNLLRHIKL [46F_47R_49N_50V_52G_53A_54P_55F_67L_, Q9UKT9] | 2.26 | 2.96 | 2.94 | 2.77
15 | FFCNVCGAPFTQKGNLLRHIKL [46F_47F_49N_50V_52G_53A_54P_55F_67L_, Q9UKT9] | 2.8 | 1.44 | 0.47 | -0.472
16 | FFCDVCGAPFTQKGNLLRHIKL [46F_47F_49D_50V_52G_53A_54P_55F_67L_, Q9UKT9] | 2.96 | 1.95 | 0.307 | -0.766
17 | FQCDVCGAPFTQKGNLLRHIKL [46F_47Q_49D_50V_52G_53A_54P_55F_67L_, Q9UKT9] | 0.996 | 2.11 | -0.0653 | 2.48
18 | FFCPVCGAPFTQKGNLLRHIKL [46F_47F_49P_50V_52G_53A_54P_55F_67L_, Q9UKT9] | 3.53 | 2.84 | 2.23 | 1.5
19 | FLCNVCGAPFTQKGNLLRHIKL [46F_47L_49N_50V_52G_53A_54P_55F_67L_, Q9UKT9] | -0.289 | 0.405 | 1.47 | 1.32
20 | FNCEICGALFTQKGNLLRHIKL [46F_47N_49E_50I_52G_53A_54L_55F_67L_, Q9UKT9] | 0.13 | -1.53 | -0.743 | -1.13
21 | FDCEICGAYFTQKGNLLRHIKL [46F_47D_49E_50I_52G_53A_54Y_55F_67L_, Q9UKT9] | -0.0199 | -1.26 | -0.229 | -0.2
22 | FTCNICGAMFTQKGNLLRHIKL [46F_47T_49N_50I_52G_53A_54M_55F_67L_, Q9UKT9] | -1.09 | -0.0854 | 0.875 | 0.88
23 | FDCNQCGHNFTQKGNLLRHIKL [46F_47D_49N_50Q_52G_53H_54N_55F_67L_, Q9UKT9] | -2.11 | -2.61 | -2.32 | -2.04
24 | FFCNQCGRDFTQKGNLLRHIKL [46F_47F_49N_50Q_52G_53R_54D_55F_67L_, Q9UKT9] | -2.83 | -3.38 | -3.07 | -2.85
25 | FGCNQCGHIFTQKGNLLRHIKL [46F_47G_49N_50Q_52G_53H_54I_55F_67L_, Q9UKT9] | -1.45 | -1.99 | -2.4 | -1.44
26 | FVCPQCGASFTQKGNLLRHIKL [46F_47V_49P_50Q_52G_53A_54S_55F_67L_, Q9UKT9] | -1.71 | 0.559 | 0.703 | 1.25
27 | FMCEICGANFTQKGNLLRHIKL [46F_47M_49E_50I_52G_53A_54N_55F_67L_, Q9UKT9] | -0.123 | 0.396 | 2.76 | 1.56
28 | LCCNQCGFFCTQKGNLLRHIKL [46L_47C_49N_50Q_52G_53F_54F_55C_67L_, Q9UKT9] | -1.18 | -1.17 | -1.27 | -0.874
